Data published in the supplement of paper PMC12645437, “Orthogonal IMiD-Degron Pairs Induce Selective Protein Degradation in Cells” (ACS Chemical Biology, 2025).
The full ranking holds about 8,300 sequences; the median of “log2 fold change of degron read counts, EGFP-low vs EGFP+ sorted cells (limma voom), compound-induced degradation” is about -1.1, and the highest 2% start at about 3.2. Shown is part of a subset that was picked to be rich in the highest values.

T1: CRBN, Q96SW2
T1 chain: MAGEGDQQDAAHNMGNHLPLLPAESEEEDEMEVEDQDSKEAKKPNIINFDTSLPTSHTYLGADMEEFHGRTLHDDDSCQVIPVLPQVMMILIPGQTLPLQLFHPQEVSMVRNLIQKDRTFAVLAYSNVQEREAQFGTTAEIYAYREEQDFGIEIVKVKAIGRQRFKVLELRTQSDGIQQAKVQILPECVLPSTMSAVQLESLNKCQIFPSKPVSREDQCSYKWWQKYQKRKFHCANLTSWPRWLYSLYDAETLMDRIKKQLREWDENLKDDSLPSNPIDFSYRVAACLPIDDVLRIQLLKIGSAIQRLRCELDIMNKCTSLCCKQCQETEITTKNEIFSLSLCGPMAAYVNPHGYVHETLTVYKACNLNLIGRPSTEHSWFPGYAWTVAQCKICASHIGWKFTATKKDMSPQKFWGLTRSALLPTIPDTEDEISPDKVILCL

B1: 46F_47T_49E_50Q_52G_53A_54Y_55F_67L_, Q9UKT9 (peptide)
chain: FTCEQCGAYFTQKGNLLRHIKL
B2: 46F_47E_49E_50Q_52G_53A_54P_55F_67L_, Q9UKT9 (peptide)
chain: FECEQCGAPFTQKGNLLRHIKL
B3: 46F_47R_49P_50I_52G_53A_54D_55F_67L_, Q9UKT9 (peptide)
chain: FRCPICGADFTQKGNLLRHIKL
B4: 46F_47N_49P_50I_52G_53R_54P_55F_67L_, Q9UKT9 (peptide)
chain: FNCPICGRPFTQKGNLLRHIKL
B5: 46F_47F_49P_50I_52G_53A_54P_55F_67L_, Q9UKT9 (peptide)
chain: FFCPICGAPFTQKGNLLRHIKL
B6: 46F_47F_49P_50I_52G_53A_54M_55F_67L_, Q9UKT9 (peptide)
chain: FFCPICGAMFTQKGNLLRHIKL
B7: 46F_47N_49P_50I_52G_53A_54M_55F_67L_, Q9UKT9 (peptide)
chain: FNCPICGAMFTQKGNLLRHIKL
B8: 46F_47N_49P_50I_52G_53A_54P_55F_67L_, Q9UKT9 (peptide)
chain: FNCPICGAPFTQKGNLLRHIKL
B9: 46F_47E_49P_50I_52G_53A_54P_55F_67L_, Q9UKT9 (peptide)
chain: FECPICGAPFTQKGNLLRHIKL
B10: 46F_47R_49P_50I_52G_53A_54P_55F_67L_, Q9UKT9 (peptide)
chain: FRCPICGAPFTQKGNLLRHIKL
B11: 46F_47K_49P_50I_52G_53A_54P_55F_67L_, Q9UKT9 (peptide)
chain: FKCPICGAPFTQKGNLLRHIKL
B12: 46F_47R_49P_50Q_52G_53A_54P_55F_67L_, Q9UKT9 (peptide)
chain: FRCPQCGAPFTQKGNLLRHIKL
B13: 46F_47S_49P_50I_52G_53A_54P_55F_67L_, Q9UKT9 (peptide)
chain: FSCPICGAPFTQKGNLLRHIKL
B14: 46F_47F_49P_50I_52G_53A_54F_55F_67L_, Q9UKT9 (peptide)
chain: FFCPICGAFFTQKGNLLRHIKL
B15: 46F_47Y_49E_50I_52G_53R_54M_55F_67L_, Q9UKT9 (peptide)
chain: FYCEICGRMFTQKGNLLRHIKL
B16: 46F_47W_49P_50Q_52G_53A_54T_55F_67L_, Q9UKT9 (peptide)
chain: FWCPQCGATFTQKGNLLRHIKL
B17: 46F_47M_49D_50Q_52G_53A_54A_55F_67L_, Q9UKT9 (peptide)
chain: FMCDQCGAAFTQKGNLLRHIKL
B18: 46L_47Y_49N_50Q_52G_53F_54L_55C_67L_, Q9UKT9 (peptide)
chain: LYCNQCGFLCTQKGNLLRHIKL

Target: T1, CRBN, Q96SW2
Assay: log2 fold change of degron read counts, EGFP-low vs EGFP+ sorted cells (limma voom), compound-induced degradation; higher = more compound-induced degradation of the degron-EGFP fusion; degrons are variants of IKZF1/3 zinc finger 2; compound dose not given here
Conditions: Jurkat, 18 h
[1] = compound: compound 19 (5-tert-butyl-thalidomide)
[2] = compound: compound 22 (5-morpholino-thalidomide)
[3] = compound: compound 33 (diphenyl IMiD analogue)
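Further: pooled lentiviral library of zinc finger degron-EGFP fusions in mCherry-positive Jurkat cells, FACS-sorted after compound exposure, with degron abundance counted by next-generation sequencing.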

Row | Sequence | log2 fold change of degron read counts [1] | log2 fold change of degron read counts [2] | log2 fold change of degron read counts [3] | log2 fold change of degron read counts (compound: thalidomide)
1 | B1 | -2.34 | -1.73 | 0.185 | -0.424
2 | B2 | -1.7 | -3.27 | -1.9 | -1.5
3 | B3 | -0.99 | -0.254 | 1.92 | 1.51
4 | B4 | 1.49 | 0.628 | 0.167 | 1.01
5 | B5 | 3.92 | 3.44 | 2.55 | 2.09
6 | B6 | 2.56 | 2.36 | 1.76 | 0.179
7 | B7 | 1.73 | 0.564 | 0.719 | 0.478
8 | B8 | 3.48 | 3.2 | 1.92 | 2.43
9 | B9 | 2.46 | 0.3 | 2.23 | 2.98
10 | B10 | 3.44 | 3.76 | 3.04 | 3.53
11 | B11 | 2.55 | 2.24 | -0.00355 | 2.87
12 | B12 | 0.857 | 2.89 | 2.7 | 2.5
13 | B13 | 3.29 | 2.92 | 2.02 | 2.62
14 | B14 | 2.73 | 2.52 | 1.71 | 0.267
15 | B15 | 1.51 | 1.03 | 1.08 | -0.729
16 | B16 | -0.373 | 1.49 | 0.797 | -1.24
17 | B17 | -1.96 | -2.12 | 0.439 | -2.32
18 | B18 | -1.29 | -1.42 | -1.67 | -1.29
